Shown are actives, neighbours in structure and some others; about 3.5% of the full set was active somewhere.
FBW7 act – human FBW7 E3 ligase activation, primary screen | Q969H0 | AlphaScreen FBW7–phospho-cyclin E peptide binding, activator screen | normalized activity (activation), % at 26.1 µM | hit rate 0.13% among 650,000 | AID 1259310; in the data active = normalized activity above about 1.9%;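 also: purified mutant Fbw7 with reduced substrate affinity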
GPR151 activ – activates the human receptor GPR151; activation, % at 11.2 µM; PathHunter beta-arrestin GPR151 cells, luminescence; Q8TDV0; hit rate 1% among 650,000; in the data active = activation above about 4.9%;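 also: 0% = median of compound wells and 100% = cells with positive control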
Target sequence (Q8TDV0 whole entry, looked up): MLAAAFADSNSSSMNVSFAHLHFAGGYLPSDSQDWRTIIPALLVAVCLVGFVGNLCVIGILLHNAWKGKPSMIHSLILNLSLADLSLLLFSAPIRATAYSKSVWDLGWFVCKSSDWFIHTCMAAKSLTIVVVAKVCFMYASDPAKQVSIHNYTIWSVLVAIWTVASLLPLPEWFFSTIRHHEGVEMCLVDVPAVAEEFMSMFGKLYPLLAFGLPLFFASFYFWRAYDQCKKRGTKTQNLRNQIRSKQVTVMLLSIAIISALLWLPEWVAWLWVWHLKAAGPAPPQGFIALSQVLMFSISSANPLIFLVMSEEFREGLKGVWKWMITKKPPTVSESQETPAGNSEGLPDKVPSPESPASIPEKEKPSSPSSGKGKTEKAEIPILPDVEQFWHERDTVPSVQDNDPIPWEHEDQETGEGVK
TEAD-YAP block – TEAD-YAP interaction inhibition; HEK-TIYL cells, TEAD-Gal4/YAP UAS-luciferase luminescence; inhibition, % at 9.12 µM; hit rate 1.4% among 640,000; AID 1259422; in the data active = inhibition above about 32%;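 also: 0% = median of test compound wells and 100% = reference inhibitor wells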
MITF primary – human MITF inhibition, primary screen. O75030. AlphaScreen MITF homodimerization, bead proximity signal. inhibition, % at 2.6 µM. hit rate 0.91% among 650,000. AID 1259374; in the data active = inhibition above about 50%;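 also: 0% = vehicle wells with protein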
MITF inh conf – human MITF inhibition, confirmation. inhibition, % at 2.6 µM. AlphaScreen MITF homodimerization, biotin/His-MITF beads. shares compounds with MITF primary. AID 1259372. hit rate 16% among 4,700;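 active = inhibition above a cutoff derived from the DMSO control wells, cut at about 28% in these data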;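 also: 0% = MITF dimer wells with DMSO only; inhibitors lower the bead chemiluminescence by keeping MITF from dimerizing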
AlphaScreen DR – optically interferes with AlphaScreen signal in dose response; shares compounds with MITF primary; AlphaScreen optical interference counterscreen, cell-free; IC50, µM; hit rate 6% among 480; AID 1259373; call rule not given here
AS interf ctr – AlphaScreen optical interference, counter-screen. LysRS AlphaScreen counterscreen, signal interference, triplicate. AID 1259376. hit rate 7.6% among 4,700. shares compounds with MITF primary. inhibition, % at 2.6 µM;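 active = inhibition above a cutoff derived from the DMSO control wells, cut at about 30% in these data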
An asterisk follows results filed as active; . = no result shown.

SMILES	FBW7 act	GPR151 activ	TEAD-YAP block	MITF primary	MITF inh conf	AS interf ctr	others
CC(=O)Nc1ncc(Cc2cc(Cl)ccc2Cl)s1	0	2	19	3	.	.
CC(c1ccccn1)N(CCN(C)C)C(=S)Nc1cccc(F)c1 (configuration not stated)	-2	2	4	88*	42*	96*
CCOC(=O)c1[nH]c(C)c(C(=O)Nc2ccc(Br)cc2F)c1C	0	-1	-6	-1	.	.
O=C(NCCCN1CCCC1=O)c1ccc(Sc2ccccc2Cl)c([N+](=O)[O-])c1	0	1	-2	15	.	.
CCOc1ccc2nc(N=C(NC(=O)CC)NC(=O)CC)nc(C)c2c1	0	-1	-35	110*	3	6
CN1CCN(C(c2cccnc2)c2ccc3cccnc3c2O)CC1 (configuration not stated)	0	0	0	34	.	.
CC(=O)NC(=S)NNC(=O)c1ccccc1O	-2	0	30	76*	39*	100*
COc1ccc(CN2CCN(Cc3cccc(OC)c3OC)CC2)cc1Br	0	2	-4	75*	10	18
Cc1ccsc1/C=C1/SC(=S)N(CCC(=O)O)C1=O	0	-8	-7	15	.	.
CCOC(=O)c1c(NC(=O)CN(C)C)sc(C)c1C	0	0	6	5	.	.
Clc1ccc(C2CCCN(Cc3nc(-c4ccccn4)no3)C2)cc1 (configuration not stated)	0	-1	-6	2	.	.
COc1ccccc1C(=O)Oc1ccc(Cl)cc1NC1=NS(=O)(=O)c2ccccc21	0	0	-8	-3	.	.
CCc1nc(-c2ccccc2)c2ccccn12	0	2	2	55*	9	14
COC(=O)C(=O)Nc1nnc(C2CCCC2)s1	0	-1	2	79*	9	13
COc1cccc(OC)c1OCCOc1ccccc1C	0	0	8	-12	.	.
CC(C)NC(=O)CCCc1nc(-c2ccccc2Cl)no1	0	-1	5	68*	10	14
O=C(CSc1nc2ccsc2c(=O)n1-c1ccc(F)cc1)NC1CCCC1	0	-1	2	0	.	.
CN(C)Cc1c(C(=O)N/N=C/c2ccc([N+](=O)[O-])o2)nnn1-c1nonc1N	0	1	8	-4	.	.
Cc1ccc(N(CC(O)Cn2c3ccccc3c3ccccc32)S(=O)(=O)c2ccc(C)cc2)cc1 (configuration not stated)	0	-2	-11	-6	.	.
COC(=O)C(Oc1ccc2ccc(=O)oc2c1)c1ccccc1 (configuration not stated)	1	-2	3	14	.	.
O=[N+]([O-])c1ccc(C=Nc2ccc(N=Cc3ccc([N+](=O)[O-])o3)cc2)o1	0	0	14	36	.	.
CCN1CCN(CCCCOc2cccc(C(C)=O)c2)CC1	0	1	-7	59*	10	18
CC1CC(C)CN(C2CCN(Cc3ccccc3[N+](=O)[O-])CC2)C1 (configuration not stated)	0	-1	-5	58*	0	3
COc1cccc(COC(=O)Nc2ccc(-c3cn[nH]c3)cc2N(C)CCN(C)C)c1	1	-1	-16	68*	73*	11	AlphaScreen DR=>6.5
O=[N+]([O-])c1ccc(N2CCCc3ccccc32)c([N+](=O)[O-])c1	0	4	16	61*	47*	40*
SMILES	FBW7 act	GPR151 activ	TEAD-YAP block	MITF primary	MITF inh conf	AS interf ctr	others
O=c1c2ccccc2nc(SCc2ccc(Cl)cc2)n1Cc1ccc2c(c1)OCO2	0	0	-5	-3	.	.
COc1ccc(O)c(/C=N/NC(=O)CNc2cccc(C)c2)c1	0	0	8	-2	.	.
O=C(CNCCc1ccccc1)Nc1ccc(C(=O)N2CCCCC2)cc1	0	0	-13	52*	10	19
O=C(NNC(=S)Nc1ccc(Cl)c(Cl)c1)c1ccccn1	-1	0	39*	114*	110*	100*
c1cncc(CNc2nc(NCc3cccnc3)c3ncn(-c4ccsc4)c3n2)c1	0	0	-16	5	.	.
CC(C)(C)CC(C)(C)NC(=O)c1cccc([N+](=O)[O-])c1	1	-2	2	70*	2	10
Cc1ccc(S(=O)(=O)Nc2ccc(Br)cc2)cc1S(=O)(=O)Nc1ccc(Br)cc1	0	0	5	53*	16	11
O=c1[nH]c(SCc2ccccc2)nc2c1C1(CCCCC1)Cc1ccccc1-2	0	-2	2	17	.	.
CCOC(=O)c1c(N)n(CCCN2CCOCC2)c2nc3ccccc3nc12	0	0	0	55*	4	8
COc1ccc(CN2CCN(C(=O)c3ccncc3)CC2)c(OC)c1OC	0	-1	-8	51*	-2	-4
COc1ccc(Br)cc1CN1CCN(S(=O)(=O)c2ccc(F)cc2)CC1	0	-1	9	59*	1	11
Fc1ccc(OCCCN2CCNCC2)cc1	0	-1	1	37	.	.
N#CC(C#N)=Cc1cccn1-c1ccc(C(=O)O)cc1	0	0	-3	63*	61*	4	AlphaScreen DR=>6.5
COc1cccc(/C=N/NC(=O)c2cc(-c3ccco3)[nH]n2)c1O	-1	0	23	41	.	.
COc1ccccc1N1CCN(C(=O)CSc2nc3c(sc(=S)n3-c3ccc(C)c(C)c3)c(=O)n2-c2ccccc2)CC1	0	0	-21	24	.	.
COc1ccccc1C(=O)Nc1noc2ccccc12	0	-5	27	15	.	.
Cc1cccc(NC(=O)CN(c2ccc(I)cc2)S(C)(=O)=O)c1	0	0	-75	71*	-2	0
Cc1ccnc2nc(C(=O)Nc3nc(-c4ccccn4)cs3)nn12	-1	0	1	65*	59*	79*
OCCN1CCN(Cc2ccc(-c3ccccc3)cc2)CC1	0	1	-6	61*	17	4
CCNC(=O)C(=O)Nc1cc(Cl)ccc1OC	0	0	9	-1	.	.
CCN1CCN(CCOc2ccc(C(C)=O)cc2)CC1	0	0	0	78*	1	16
O=C(Nc1ccc2c(c1)CN(Cc1cccn1-c1nccs1)CC2)C1CCCO1 (configuration not stated)	0	0	-1	9	.	.
CCOc1ccc(-n2nc(C(=O)Nc3ccccc3OC)c3ccccc3c2=O)cc1	0	1	5	14	.	.
CCN1CCN(CCCOc2ccc(C)cc2Cl)CC1	0	0	-6	68*	12	14
CCS(=O)(=O)N1CCN(Cc2ccc(OC)c(OC)c2OC)CC1	0	0	14	47	.	.
O=Cc1ccc(OCCCN2CCN(Cc3ccccc3)CC2)cc1	0	0	10	57*	6	10
CSc1ccc(CC(=O)NCC2CCC3(CCN(Cc4ccccn4)CC3)O2)cc1 (configuration not stated)	0	0	6	69*	2	4

Bioassay records: PubChem BioAssay, The Scripps Research Institute Molecular Screening Center
